# Reference: ChEMBL document CHEMBL2218924, “A broad activity screen in support of a chemogenomic map for kinase signalling research and drug discovery” (Biochem J, 2013)
# What was measured:
# [1] = biological target: Death-associated protein kinase 1 (Homo sapiens) (UniProt P53355); conditions: at 10 µM
# [2] = biological target: T1, Serine/threonine-protein kinase DCLK2 (Homo sapiens) (UniProt Q8N568); conditions: at 1 µM
# T1 sequence (whole entry): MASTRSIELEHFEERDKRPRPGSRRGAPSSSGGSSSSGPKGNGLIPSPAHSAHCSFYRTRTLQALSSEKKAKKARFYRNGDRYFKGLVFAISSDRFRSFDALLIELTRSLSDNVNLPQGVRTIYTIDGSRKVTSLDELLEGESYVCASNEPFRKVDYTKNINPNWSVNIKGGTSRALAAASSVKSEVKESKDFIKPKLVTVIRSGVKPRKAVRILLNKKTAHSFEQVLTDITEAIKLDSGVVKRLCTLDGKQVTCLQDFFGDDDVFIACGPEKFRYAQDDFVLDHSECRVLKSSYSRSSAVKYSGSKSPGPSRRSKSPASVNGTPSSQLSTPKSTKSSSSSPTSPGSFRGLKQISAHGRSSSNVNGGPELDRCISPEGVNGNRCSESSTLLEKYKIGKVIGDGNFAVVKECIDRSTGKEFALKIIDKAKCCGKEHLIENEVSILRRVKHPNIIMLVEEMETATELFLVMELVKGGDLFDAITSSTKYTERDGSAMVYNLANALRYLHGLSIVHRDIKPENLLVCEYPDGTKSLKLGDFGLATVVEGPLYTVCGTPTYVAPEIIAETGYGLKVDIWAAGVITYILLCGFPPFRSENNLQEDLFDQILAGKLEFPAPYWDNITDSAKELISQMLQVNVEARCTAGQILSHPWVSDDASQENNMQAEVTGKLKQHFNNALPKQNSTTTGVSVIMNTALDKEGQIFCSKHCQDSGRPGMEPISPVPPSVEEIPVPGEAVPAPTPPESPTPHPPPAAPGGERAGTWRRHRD
# [3] = biological target: T1, Serine/threonine-protein kinase DCLK2 (Homo sapiens); conditions: at 10 µM
# [4] = biological target: T2, Myotonin-protein kinase (Homo sapiens) (UniProt Q09013); conditions: at 10 µM
# T2 sequence (whole entry): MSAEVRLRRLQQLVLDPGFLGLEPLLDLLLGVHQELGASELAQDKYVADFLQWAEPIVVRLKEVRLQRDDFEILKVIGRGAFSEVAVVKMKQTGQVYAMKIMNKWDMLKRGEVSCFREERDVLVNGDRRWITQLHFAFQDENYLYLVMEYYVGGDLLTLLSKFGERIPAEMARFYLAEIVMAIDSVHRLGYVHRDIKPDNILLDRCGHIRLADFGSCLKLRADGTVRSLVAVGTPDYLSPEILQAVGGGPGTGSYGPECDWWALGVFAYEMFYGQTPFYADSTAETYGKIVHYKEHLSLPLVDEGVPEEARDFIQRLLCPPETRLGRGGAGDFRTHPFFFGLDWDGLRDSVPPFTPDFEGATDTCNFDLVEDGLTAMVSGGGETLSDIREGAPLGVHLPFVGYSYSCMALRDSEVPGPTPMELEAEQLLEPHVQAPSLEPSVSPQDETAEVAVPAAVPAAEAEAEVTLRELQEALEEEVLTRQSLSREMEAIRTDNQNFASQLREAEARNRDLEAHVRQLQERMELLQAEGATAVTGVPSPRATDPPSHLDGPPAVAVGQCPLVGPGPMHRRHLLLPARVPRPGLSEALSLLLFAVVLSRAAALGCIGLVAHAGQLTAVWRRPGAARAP
# [5] = biological target: Death-associated protein kinase 2 (Homo sapiens) (UniProt Q9UIK4); conditions: at 1 µM
# [6] = biological target: Death-associated protein kinase 2 (Homo sapiens) (UniProt Q9UIK4); conditions: at 10 µM
# [7] = biological target: T3, Serine/threonine-protein kinase 17A (Homo sapiens) (UniProt Q9UEE5); conditions: at 1 µM
# T3 sequence (whole entry): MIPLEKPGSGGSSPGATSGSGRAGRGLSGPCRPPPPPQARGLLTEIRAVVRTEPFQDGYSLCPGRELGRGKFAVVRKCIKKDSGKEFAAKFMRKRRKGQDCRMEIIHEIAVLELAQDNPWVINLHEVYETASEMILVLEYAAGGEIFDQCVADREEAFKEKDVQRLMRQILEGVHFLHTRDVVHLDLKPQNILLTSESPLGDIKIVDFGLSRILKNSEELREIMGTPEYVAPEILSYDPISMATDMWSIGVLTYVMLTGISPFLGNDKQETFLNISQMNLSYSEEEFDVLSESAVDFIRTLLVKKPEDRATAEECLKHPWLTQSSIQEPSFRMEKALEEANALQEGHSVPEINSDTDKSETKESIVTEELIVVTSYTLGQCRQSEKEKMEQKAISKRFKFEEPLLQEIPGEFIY
# [8] = biological target: T2, Myotonin-protein kinase (Homo sapiens); conditions: at 1 µM
# [9] = biological target: T4, Discoidin domain-containing receptor 2 (Homo sapiens) (UniProt Q16832); conditions: at 1 µM
# T4 sequence (whole entry): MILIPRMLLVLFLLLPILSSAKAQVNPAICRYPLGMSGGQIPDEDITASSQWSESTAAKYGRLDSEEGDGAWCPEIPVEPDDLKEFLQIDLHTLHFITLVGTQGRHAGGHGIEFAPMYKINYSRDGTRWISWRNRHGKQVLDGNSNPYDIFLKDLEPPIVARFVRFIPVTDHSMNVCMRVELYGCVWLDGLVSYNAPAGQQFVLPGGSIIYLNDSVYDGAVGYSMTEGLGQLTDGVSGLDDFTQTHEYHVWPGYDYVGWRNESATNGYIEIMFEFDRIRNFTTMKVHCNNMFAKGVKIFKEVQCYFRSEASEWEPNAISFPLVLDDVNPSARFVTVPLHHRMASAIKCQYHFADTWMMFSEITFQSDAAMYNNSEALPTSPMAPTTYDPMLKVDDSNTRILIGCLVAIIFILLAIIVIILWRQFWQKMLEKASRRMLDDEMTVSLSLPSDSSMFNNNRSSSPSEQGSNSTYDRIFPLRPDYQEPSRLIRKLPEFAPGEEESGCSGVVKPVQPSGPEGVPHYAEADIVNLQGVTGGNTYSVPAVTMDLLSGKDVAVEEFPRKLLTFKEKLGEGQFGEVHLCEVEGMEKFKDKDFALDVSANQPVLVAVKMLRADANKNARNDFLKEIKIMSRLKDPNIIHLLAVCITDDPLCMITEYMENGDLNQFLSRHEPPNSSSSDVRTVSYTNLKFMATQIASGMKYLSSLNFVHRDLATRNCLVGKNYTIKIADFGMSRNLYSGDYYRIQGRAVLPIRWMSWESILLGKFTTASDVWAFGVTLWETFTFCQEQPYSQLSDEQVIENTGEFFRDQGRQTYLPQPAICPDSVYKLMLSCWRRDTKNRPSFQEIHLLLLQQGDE
# [10] = biological target: T4, Discoidin domain-containing receptor 2 (Homo sapiens); conditions: at 10 µM
# Chain of Death-associated protein kinase 2 (Homo sapiens) (Q9UIK4 whole entry, looked up): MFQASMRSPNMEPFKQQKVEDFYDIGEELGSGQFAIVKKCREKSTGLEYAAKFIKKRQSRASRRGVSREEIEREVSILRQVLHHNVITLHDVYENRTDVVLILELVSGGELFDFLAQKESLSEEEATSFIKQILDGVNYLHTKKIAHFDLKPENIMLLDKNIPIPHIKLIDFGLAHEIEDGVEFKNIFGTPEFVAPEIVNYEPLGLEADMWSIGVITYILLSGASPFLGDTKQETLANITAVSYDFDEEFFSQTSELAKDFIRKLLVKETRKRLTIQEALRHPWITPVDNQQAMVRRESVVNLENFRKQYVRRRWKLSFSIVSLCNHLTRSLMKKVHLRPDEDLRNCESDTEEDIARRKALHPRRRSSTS
# Chain of Death-associated protein kinase 1 (Homo sapiens) (P53355 whole entry, looked up): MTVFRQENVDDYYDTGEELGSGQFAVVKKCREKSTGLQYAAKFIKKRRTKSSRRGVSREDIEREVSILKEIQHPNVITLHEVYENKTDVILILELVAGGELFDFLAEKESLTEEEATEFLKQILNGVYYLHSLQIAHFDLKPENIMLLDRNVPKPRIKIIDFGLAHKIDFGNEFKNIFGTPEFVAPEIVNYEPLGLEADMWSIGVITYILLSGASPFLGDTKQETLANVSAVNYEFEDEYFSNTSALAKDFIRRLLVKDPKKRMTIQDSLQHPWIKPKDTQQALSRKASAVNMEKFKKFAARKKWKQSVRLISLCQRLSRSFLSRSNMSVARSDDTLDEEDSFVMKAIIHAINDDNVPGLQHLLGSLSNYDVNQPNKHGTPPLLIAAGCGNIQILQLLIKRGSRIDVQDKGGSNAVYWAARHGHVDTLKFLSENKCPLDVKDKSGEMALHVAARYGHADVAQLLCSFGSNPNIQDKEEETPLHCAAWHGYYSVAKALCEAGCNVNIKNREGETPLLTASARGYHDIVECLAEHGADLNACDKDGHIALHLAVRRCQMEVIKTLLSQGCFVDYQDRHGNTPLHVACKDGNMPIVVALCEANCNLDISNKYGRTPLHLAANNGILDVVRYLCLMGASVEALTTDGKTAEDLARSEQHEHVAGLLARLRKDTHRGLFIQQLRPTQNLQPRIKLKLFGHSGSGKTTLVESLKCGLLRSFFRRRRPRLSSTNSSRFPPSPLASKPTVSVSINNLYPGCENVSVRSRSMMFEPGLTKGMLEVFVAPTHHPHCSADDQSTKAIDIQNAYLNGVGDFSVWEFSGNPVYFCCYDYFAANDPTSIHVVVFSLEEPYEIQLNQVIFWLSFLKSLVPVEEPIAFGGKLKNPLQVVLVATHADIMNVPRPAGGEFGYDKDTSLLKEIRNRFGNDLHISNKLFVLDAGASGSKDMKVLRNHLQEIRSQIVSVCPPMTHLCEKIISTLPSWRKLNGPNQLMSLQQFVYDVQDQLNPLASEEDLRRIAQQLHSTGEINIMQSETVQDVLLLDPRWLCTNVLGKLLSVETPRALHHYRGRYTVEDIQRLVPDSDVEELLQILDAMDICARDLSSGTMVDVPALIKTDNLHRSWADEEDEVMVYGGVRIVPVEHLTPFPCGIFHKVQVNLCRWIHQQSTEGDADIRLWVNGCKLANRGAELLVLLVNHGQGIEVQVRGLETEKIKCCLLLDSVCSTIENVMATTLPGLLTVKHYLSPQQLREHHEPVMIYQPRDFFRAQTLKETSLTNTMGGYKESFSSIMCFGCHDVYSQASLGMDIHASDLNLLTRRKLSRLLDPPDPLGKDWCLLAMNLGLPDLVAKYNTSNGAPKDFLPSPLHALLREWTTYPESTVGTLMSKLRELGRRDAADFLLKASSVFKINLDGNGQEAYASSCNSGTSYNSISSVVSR
structure (smiles),measurement,setting,value
CC(C)N(CCC(=O)c1ccc2ccccc2c1)Cc1ccccc1,residual activity,[1],76%
same,residual activity,[2],80%
same,residual activity,[3],80%
same,residual activity,[4],131%
O=C1Nc2ccc(Cl)cc2/C1=C/c1cc(Cl)c(O)c(Cl)c1,residual activity,[1],46%
same,residual activity,[5],69%
same,residual activity,[6],28%
same,residual activity,[2],61%
same,residual activity,[3],73%
same,residual activity,[4],138%
same,residual activity,[7],71%
Nc1n[nH]c2nc3ccccc3nc12,residual activity,[1],96%
same,residual activity,[2],98%
same,residual activity,[3],84%
same,residual activity,[8],98%
same,residual activity,[4],76%
same,residual activity,[7],86%
O=C(CCCc1ccc(-c2ccccc2F)cc1)Nc1ccc(O)cc1,residual activity,[1],105%
same,residual activity,[5],102%
same,residual activity,[6],99%
same,residual activity,[2],133%
same,residual activity,[3],192%
same,residual activity,[9],99%
same,residual activity,[10],111%
same,residual activity,[8],108%
same,residual activity,[4],97%
CC(C)[C@H](CO)Nc1nc(Nc2cc(N)cc(Cl)c2)c2ncn(C(C)C)c2n1,residual activity,[1],80%
same,residual activity,[5],99%
same,residual activity,[6],97%
same,residual activity,[2],94%
same,residual activity,[3],95%
same,residual activity,[9],95%
same,residual activity,[10],88%
same,residual activity,[8],87%
same,residual activity,[4],90%
O=C(NC(NC(=S)Nc1ccc(F)c([N+](=O)[O-])c1)C(Cl)(Cl)Cl)C(c1ccccc1)c1ccccc1 (stereo unspecified),residual activity,[1],71%
same,residual activity,[5],95%
same,residual activity,[6],78%
same,residual activity,[2],136%
same,residual activity,[3],86%
same,residual activity,[9],102%
same,residual activity,[10],90%
same,residual activity,[8],71%
CN(C)S(=O)(=O)c1ccc2c(c1)/C(=C/c1cc3c([nH]1)CCCC3)C(=O)N2,residual activity,[1],99%
same,residual activity,[2],55%
same,residual activity,[3],55%
same,residual activity,[8],113%
same,residual activity,[4],92%
same,residual activity,[7],70%
O=C(c1ccccc1)c1ccc(N2CCOCC2)cc1O,residual activity,[1],100%
same,residual activity,[5],89%
same,residual activity,[2],64%
same,residual activity,[3],93%
same,residual activity,[9],111%
same,residual activity,[10],93%
same,residual activity,[8],138%
O=C1NC(=O)c2c1c1c3ccccc3[nH]c1n1cncc21,residual activity,[1],41%
same,residual activity,[5],9%
same,residual activity,[6],-1%
same,residual activity,[2],96%
same,residual activity,[3],85%
same,residual activity,[9],85%
same,residual activity,[10],91%
same,residual activity,[7],10%
Oc1cccc(-c2nc(N3CCOCC3)c3oc4ncccc4c3n2)c1,residual activity,[1],76%
same,residual activity,[5],93%
same,residual activity,[2],94%
same,residual activity,[3],65%
same,residual activity,[7],116%
COc1cc2nccc(Oc3ccc(NC(=S)NC(=O)c4ccccc4C)cc3)c2cc1OC,residual activity,[1],76%
same,residual activity,[5],99%
same,residual activity,[6],99%
same,residual activity,[2],82%
same,residual activity,[3],94%
same,residual activity,[9],26%
same,residual activity,[10],11%
same,residual activity,[8],138%
same,residual activity,[4],141%
same,residual activity,[7],129%
O=c1cc(N2CCOCC2)oc2c1ccc1ccccc12,residual activity,[1],84%
same,residual activity,[5],92%
same,residual activity,[6],80%
same,residual activity,[2],83%
same,residual activity,[3],87%
same,residual activity,[9],106%
same,residual activity,[10],105%
same,residual activity,[7],92%
O=C1NC(=O)C(c2cn(CCCO)c3ncccc23)=C1c1cnccn1,residual activity,[1],83%
same,residual activity,[5],65%
same,residual activity,[6],59%
same,residual activity,[2],95%
same,residual activity,[3],78%
same,residual activity,[9],93%
same,residual activity,[10],96%
same,residual activity,[4],82%
same,residual activity,[7],89%
CCCC(=O)Oc1ccc2[nH]c(C(=O)c3cc4ccccc4[nH]3)cc2c1,residual activity,[1],68%
same,residual activity,[5],95%
same,residual activity,[6],104%
same,residual activity,[2],82%
same,residual activity,[3],93%
same,residual activity,[10],101%
same,residual activity,[8],132%
same,residual activity,[4],133%
COc1ccc2c(c1)c(C1=C(c3c[nH]c4ccccc34)C(=O)NC1=O)cn2CCCN(C)C,residual activity,[1],76%
same,residual activity,[5],71%
same,residual activity,[6],32%
same,residual activity,[2],54%
same,residual activity,[3],55%
same,residual activity,[9],111%
same,residual activity,[8],103%
same,residual activity,[4],104%
Nc1ncnc2c1c(-c1ccc(Oc3ccccc3)cc1)cn2C1CCCC1,residual activity,[1],69%
same,residual activity,[5],101%
same,residual activity,[2],91%
same,residual activity,[3],93%
same,residual activity,[9],105%
same,residual activity,[10],53%
same,residual activity,[8],127%
same,residual activity,[4],127%
same,residual activity,[7],110%
Cn1c2ccccc2c2c3c(c4c5ccccc5n(CCC#N)c4c21)CNC3=O,residual activity,[1],73%
same,residual activity,[5],93%
same,residual activity,[6],105%
same,residual activity,[2],56%
same,residual activity,[3],60%
same,residual activity,[8],121%
same,residual activity,[4],114%
same,residual activity,[7],36%
COc1cc2ncnc(Nc3cccc(Cl)c3)c2cc1OC,residual activity,[1],100%
same,residual activity,[2],122%
same,residual activity,[3],85%
same,residual activity,[10],74%
same,residual activity,[8],103%
same,residual activity,[4],113%
same,residual activity,[7],103%
CC(C)c1nn(-c2c(Cl)cccc2Cl)c2nc(Cc3ccc(OCCO)cc3)[nH]c(=O)c12,residual activity,[1],91%
same,residual activity,[5],92%
same,residual activity,[6],97%
same,residual activity,[2],73%
same,residual activity,[3],74%
same,residual activity,[9],98%
same,residual activity,[10],94%
same,residual activity,[4],87%
same,residual activity,[7],96%
Nc1ncnc2c1cnn2-c1ccccc1,residual activity,[1],86%
same,residual activity,[5],95%
same,residual activity,[2],71%
same,residual activity,[3],69%
N#Cc1c(NC(=O)c2cccc3ccccc23)sc2c1CCCC2,residual activity,[1],81%
same,residual activity,[5],93%
same,residual activity,[3],77%
same,residual activity,[8],100%
same,residual activity,[4],91%
same,residual activity,[7],77%
CC(C)(C)c1nc2c3ccc(F)cc3c3c(=O)[nH]ccc3c2[nH]1,residual activity,[1],3%
same,residual activity,[5],11%
same,residual activity,[6],14%
same,residual activity,[2],38%
same,residual activity,[3],27%
same,residual activity,[7],0%
